± gives the standard deviation.
T1: HaloTag-ATRX ADD domain (163-292)
T1 chain: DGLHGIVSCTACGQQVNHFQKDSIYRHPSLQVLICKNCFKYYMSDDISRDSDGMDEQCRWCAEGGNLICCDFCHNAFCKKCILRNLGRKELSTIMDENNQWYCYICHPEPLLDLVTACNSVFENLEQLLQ


Target: T1, HaloTag-ATRX ADD domain (163-292)
Assay: peptide microarray binding signal (635 nm), min-max normalized on array (fraction of array maximum); higher = stronger binding
Conditions: peptide region: Unmod H2B variant; binder concentration: 50 nM
Procedure, shortened: (§1)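 Binding signal is the mean intensity of triplicate spots, min-max scaled within each library. Histone 13-mer peptide–cellulose conjugates were spotted in triplicate on nitrocellulose with a Cy3 tracer and blocked overnight at 4°C. Probing lasted 1 h at 4°C, either with biotin-labelled HaloTag reader fusions (10 nM to 1 μM) and streptavidin-Alexa Fluor 647 or with rabbit histone antibodies (1:10,000 to 1:2,000) and anti-rabbit Alexa 647. An Axon GenePix 4000B read signal at 635 nm and misprints at 532 nm.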

Binder	peptide microarray binding signal
PELAKSAPAPKKG [Unmod H2B variant P E L A K S A P A P K K G]	0.00618 ± 0.00062
PEVSSKGATISKK [Unmod H2B variant P E V S S K G A T I S K K]	0.0052 ± 0.00018
APKKGSKKAVTKA [Unmod H2B variant A P K K G S K K A V T K A]	0.00705 ± 0.00011
PEPSKSAPAPKKG [Unmod H2B variant P E P S K S A P A P K K G]	0.00618 ± 0.00016
PEPAKSAPAPKKG [Unmod H2B variant P E P A K S A P A P K K G]	0.00404 ± 8.4e-05
PEPTKSAPAPKKG [Unmod H2B variant P E P T K S A P A P K K G]	0.006019 ± 5.5e-05

Same assay, conditions: peptide region: Unmod H2B variant; binder concentration: 500 nM

Binder	peptide microarray binding signal
PELAKSAPAPKKG [Unmod H2B variant P E L A K S A P A P K K G]	0.0121 ± 0.001
PEVSSKGATISKK [Unmod H2B variant P E V S S K G A T I S K K]	0.00605 ± 0.00026
APKKGSKKAVTKA [Unmod H2B variant A P K K G S K K A V T K A]	0.00729 ± 0.00014
PEPSKSAPAPKKG [Unmod H2B variant P E P S K S A P A P K K G]	0.0115 ± 0.0012
PEPAKSAPAPKKG [Unmod H2B variant P E P A K S A P A P K K G]	0.00971 ± 0.00016
PEPTKSAPAPKKG [Unmod H2B variant P E P T K S A P A P K K G]	0.0126 ± 0.00066

These binders were tested against HaloTag-ING2 PHD (mouse Ing2 200-280) in the same assay as above. Conditions: peptide region: Unmod H2B variant; binder concentration: 10 nM.
Procedure, shortened: as §1

Binder	peptide microarray binding signal
PELAKSAPAPKKG [Unmod H2B variant P E L A K S A P A P K K G]	0.0037 ± 8.6e-05
PEVSSKGATISKK [Unmod H2B variant P E V S S K G A T I S K K]	0.003103 ± 3e-05
APKKGSKKAVTKA [Unmod H2B variant A P K K G S K K A V T K A]	0.00185 ± 1.9e-05
PEPSKSAPAPKKG [Unmod H2B variant P E P S K S A P A P K K G]	0.00406 ± 0.00015
PEPAKSAPAPKKG [Unmod H2B variant P E P A K S A P A P K K G]	0.00346 ± 6.5e-05
PEPTKSAPAPKKG [Unmod H2B variant P E P T K S A P A P K K G]	0.0173 ± 0.011

Same assay, conditions: peptide region: Unmod H2B variant; binder concentration: 100 nM

Binder	peptide microarray binding signal
PELAKSAPAPKKG [Unmod H2B variant P E L A K S A P A P K K G]	0.0085 ± 0.0029
PEVSSKGATISKK [Unmod H2B variant P E V S S K G A T I S K K]	0.00468 ± 0.00025
APKKGSKKAVTKA [Unmod H2B variant A P K K G S K K A V T K A]	0.00446 ± 0.00013
PEPSKSAPAPKKG [Unmod H2B variant P E P S K S A P A P K K G]	0.0137 ± 0.0011
PEPAKSAPAPKKG [Unmod H2B variant P E P A K S A P A P K K G]	0.00369 ± 5.6e-05
PEPTKSAPAPKKG [Unmod H2B variant P E P T K S A P A P K K G]	0.0103 ± 0.0017

These binders were tested against anti-H3K4me3 antibody ab8580 in the same assay as above. Conditions: peptide region: Unmod H2B variant; binder concentration: 1:2,000 dilution.
Procedure, shortened: as §1

Binder	peptide microarray binding signal
PELAKSAPAPKKG [Unmod H2B variant P E L A K S A P A P K K G]	0.0013 ± 0.00034
PEVSSKGATISKK [Unmod H2B variant P E V S S K G A T I S K K]	0.00051 ± 1.5e-05
APKKGSKKAVTKA [Unmod H2B variant A P K K G S K K A V T K A]	0.000529 ± 1.4e-05
PEPSKSAPAPKKG [Unmod H2B variant P E P S K S A P A P K K G]	0.000963 ± 6.3e-05
PEPAKSAPAPKKG [Unmod H2B variant P E P A K S A P A P K K G]	0.000359 ± 3.7e-06
PEPTKSAPAPKKG [Unmod H2B variant P E P T K S A P A P K K G]	0.001 ± 0.0001

Same assay, conditions: peptide region: Unmod H2B variant; binder concentration: 1:10,000 dilution

Binder	peptide microarray binding signal
PELAKSAPAPKKG [Unmod H2B variant P E L A K S A P A P K K G]	0.0028 ± 0.00029
PEVSSKGATISKK [Unmod H2B variant P E V S S K G A T I S K K]	0.000742 ± 1.3e-05
APKKGSKKAVTKA [Unmod H2B variant A P K K G S K K A V T K A]	0.000571 ± 1.1e-05
PEPSKSAPAPKKG [Unmod H2B variant P E P S K S A P A P K K G]	0.00126 ± 9.4e-05
PEPAKSAPAPKKG [Unmod H2B variant P E P A K S A P A P K K G]	0.00097 ± 2e-05
PEPTKSAPAPKKG [Unmod H2B variant P E P T K S A P A P K K G]	0.00205 ± 0.00015

The binders below were run against anti-H3K9me3 antibody ab8898 in the same assay as above. Conditions: peptide region: Unmod H2B variant; binder concentration: 1:2,000 dilution.
Procedure, shortened: as §1

Binder	peptide microarray binding signal
PELAKSAPAPKKG [Unmod H2B variant P E L A K S A P A P K K G]	0.000951 ± 7.1e-05
PEVSSKGATISKK [Unmod H2B variant P E V S S K G A T I S K K]	0.000362 ± 1.3e-05
APKKGSKKAVTKA [Unmod H2B variant A P K K G S K K A V T K A]	0.000211 ± 2.2e-06
PEPSKSAPAPKKG [Unmod H2B variant P E P S K S A P A P K K G]	0.000453 ± 7.5e-06
PEPAKSAPAPKKG [Unmod H2B variant P E P A K S A P A P K K G]	0.000408
PEPTKSAPAPKKG [Unmod H2B variant P E P T K S A P A P K K G]	0.000649 ± 1.2e-05

Same assay, conditions: peptide region: Unmod H2B variant; binder concentration: 1:10,000 dilution

Binder	peptide microarray binding signal
PELAKSAPAPKKG [Unmod H2B variant P E L A K S A P A P K K G]	0.00133 ± 8.2e-05
PEVSSKGATISKK [Unmod H2B variant P E V S S K G A T I S K K]	0.000634
APKKGSKKAVTKA [Unmod H2B variant A P K K G S K K A V T K A]	0.000461
PEPSKSAPAPKKG [Unmod H2B variant P E P S K S A P A P K K G]	0.000923 ± 9.6e-06
PEPAKSAPAPKKG [Unmod H2B variant P E P A K S A P A P K K G]	0.000346 ± 3.8e-06
PEPTKSAPAPKKG [Unmod H2B variant P E P T K S A P A P K K G]	0.00115 ± 2e-05

Target: T1, HaloTag-ATRX ADD domain (163-292)
Assay: as above
Conditions: peptide region: Unmod H2A variant; binder concentration: 50 nM
Procedure, shortened: as §1

Binder	peptide microarray binding signal
IQAVLLPKKTESH [Unmod H2A variant I Q A V L L P K K T E S H]	0.0353 ± 0.0028
RNDEELNKLLGGV [Unmod H2A variant R N D E E L N K L L G G V]	0.0156 ± 0.00038
RNDEELNKLLGKV [Unmod H2A variant R N D E E L N K L L G K V]	0.0192 ± 0.00022
LNKLLGKVTIAQG [Unmod H2A variant L N K L L G K V T I A Q G]	0.0216 ± 0.0016

Same assay, conditions: peptide region: Unmod H2A variant; binder concentration: 500 nM

Binder	peptide microarray binding signal
IQAVLLPKKTESH [Unmod H2A variant I Q A V L L P K K T E S H]	0.0333 ± 0.018
RNDEELNKLLGGV [Unmod H2A variant R N D E E L N K L L G G V]	0.0164 ± 0.00093
RNDEELNKLLGKV [Unmod H2A variant R N D E E L N K L L G K V]	0.024 ± 0.0011
LNKLLGKVTIAQG [Unmod H2A variant L N K L L G K V T I A Q G]	0.028 ± 0.0031

What follows are binders tested against HaloTag-ING2 PHD (mouse Ing2 200-280) in the same assay as above. Conditions: peptide region: Unmod H2A variant; binder concentration: 10 nM.
Procedure, shortened: as §1

Binder	peptide microarray binding signal
IQAVLLPKKTESH [Unmod H2A variant I Q A V L L P K K T E S H]	0.0199 ± 0.00099
RNDEELNKLLGGV [Unmod H2A variant R N D E E L N K L L G G V]	0.00412 ± 5.7e-05
RNDEELNKLLGKV [Unmod H2A variant R N D E E L N K L L G K V]	0.00513 ± 0.00017
LNKLLGKVTIAQG [Unmod H2A variant L N K L L G K V T I A Q G]	0.006087 ± 5.8e-05

Same assay, conditions: peptide region: Unmod H2A variant; binder concentration: 100 nM

Binder	peptide microarray binding signal
IQAVLLPKKTESH [Unmod H2A variant I Q A V L L P K K T E S H]	0.0828 ± 0.029
RNDEELNKLLGGV [Unmod H2A variant R N D E E L N K L L G G V]	0.00397 ± 0.0011
RNDEELNKLLGKV [Unmod H2A variant R N D E E L N K L L G K V]	0.00907 ± 0.002
LNKLLGKVTIAQG [Unmod H2A variant L N K L L G K V T I A Q G]	0.032 ± 0.015

What follows are binders tested against anti-H3K4me3 antibody ab8580 in the same assay as above. Conditions: peptide region: Unmod H2A variant; binder concentration: 1:2,000 dilution.
Procedure, shortened: as §1

Binder	peptide microarray binding signal
IQAVLLPKKTESH [Unmod H2A variant I Q A V L L P K K T E S H]	0.00283 ± 0.0019
RNDEELNKLLGGV [Unmod H2A variant R N D E E L N K L L G G V]	0.0091 ± 0.00022
RNDEELNKLLGKV [Unmod H2A variant R N D E E L N K L L G K V]	0.00181 ± 0.00069
LNKLLGKVTIAQG [Unmod H2A variant L N K L L G K V T I A Q G]	0.00715 ± 0.00038

Same assay, conditions: peptide region: Unmod H2A variant; binder concentration: 1:10,000 dilution

Binder	peptide microarray binding signal
IQAVLLPKKTESH [Unmod H2A variant I Q A V L L P K K T E S H]	0.00371 ± 0.00028
RNDEELNKLLGGV [Unmod H2A variant R N D E E L N K L L G G V]	0.00171 ± 3.3e-05
RNDEELNKLLGKV [Unmod H2A variant R N D E E L N K L L G K V]	0.00217 ± 3.9e-05
LNKLLGKVTIAQG [Unmod H2A variant L N K L L G K V T I A Q G]	0.00171 ± 3.3e-05

These binders were tested against anti-H3K9me3 antibody ab8898 in the same assay as above. Conditions: peptide region: Unmod H2A variant; binder concentration: 1:2,000 dilution.
Procedure, shortened: as §1

Binder	peptide microarray binding signal
IQAVLLPKKTESH [Unmod H2A variant I Q A V L L P K K T E S H]	0.00285 ± 0.00015
RNDEELNKLLGGV [Unmod H2A variant R N D E E L N K L L G G V]	0.0018 ± 0.00014
RNDEELNKLLGKV [Unmod H2A variant R N D E E L N K L L G K V]	0.00159 ± 3.2e-05
LNKLLGKVTIAQG [Unmod H2A variant L N K L L G K V T I A Q G]	0.00115 ± 4.6e-05

Same assay, conditions: peptide region: Unmod H2A variant; binder concentration: 1:10,000 dilution

Binder	peptide microarray binding signal
IQAVLLPKKTESH [Unmod H2A variant I Q A V L L P K K T E S H]	0.0045 ± 0.00048
RNDEELNKLLGGV [Unmod H2A variant R N D E E L N K L L G G V]	0.00259 ± 6.1e-05
RNDEELNKLLGKV [Unmod H2A variant R N D E E L N K L L G K V]	0.001787 ± 1.7e-05
LNKLLGKVTIAQG [Unmod H2A variant L N K L L G K V T I A Q G]	0.001614 ± 1.6e-05
